The values that follow come from PubChem BioAssay.

Structures are written as SMILES. Activity calls are given as the source filed them.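 The calls were made as follows: active = compound that reduces growth-factor-driven endothelial tube area in a mixed cell culture, no cutoff stated; inactive = the rest.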

The test in a line: inhibition of endothelial tube formation, primary screen, imaging, VEGF stimulated, CD31 staining, tube area, NPC library (AID 1117340). The settings on record: VEGF-stimulated ADSC/ECFC co-culture, at 10 µM, active compounds read high.
With `CCCCCCCC/C=C/C(=O)O`, the tube area decrease is -10.1% (inactive). Take `O=C(OCC(COC(=O)c1cccnc1)(COC(=O)c1cccnc1)COC(=O)c1cccnc1)c1cccnc1`: the tube area decrease was -11.4% (inactive). Turning to `CCCCC(O)/C=C(C)/C=C/C=C/C(=O)N1CCCC1=O` (configuration not stated), the tube area decrease was 17.5% (inactive). As for `CCCCCCCC/C=C\CCCCCCCCN`, the figure is 90% (active); as for `C[N+](C)(CCOc1ccccc1)Cc1cccs1`, -14.7% (inactive). With `CCCOc1ccc2c(c1)CC[C@@H]1[C@@H]2CC[C@]2(C)C(OC)CC[C@@H]12` (some centres not stated), the tube area decrease is -3.1% (inactive). With `NS(=O)(=O)c1ccc(Cl)c(S(N)(=O)=O)c1` the figure was 12.2% (inactive); with `COc1ccc2c(c1)c(CC(=O)OC/C=C(\C)CC/C=C(\C)CCC=C(C)C)c(C)n2C(=O)c1ccc(Cl)cc1`, 5.1% (inactive). With `O=S(=O)(O)CC(S)CS` (configuration not stated) the figure was -1.9% (inactive); with `Cc1ccc2ccc(Cl)cc2n1`, -2.2% (inactive). With `NC(=O)NS(=O)(=O)c1ccc(Cl)cc1` the figure was -14.2% (inactive). As for `COc1cccc(CCc2ccccc2OCC(CN(C)C)OC(=O)CCC(=O)O)c1` (configuration not stated), the tube area decrease is 0.9% (active).

As to `Cc1cc(O)c(Cl)c(C)c1Cl`, the tube area decrease was 7.2% (inactive). As for `COc1cccc2c1C(=O)c1c(O)c3c(c(O)c1C2=O)C[C@@](O)(C(=O)CO)C[C@@H]3O[C@H]1C[C@H](N)[C@H](O[C@@H]2CCCCO2)[C@H](C)O1`, the figure is -67.7% (active). With `CCCCCCCCCC(=O)O` the figure was -24.1% (inactive). As for `O=C(CCN1CCC(c2ccccc2)C1)c1ccc2c(c1)OCCO2` (configuration not stated), the figure is 17% (active); as for `CNC(=O)c1cnn(-c2nc(N)c3ncn([C@@H]4O[C@H](CO)[C@@H](O)[C@H]4O)c3n2)c1`, 20.4% (inactive).
